{"source": "PubChem BioAssay (EPA / NIEHS)", "key": {"[1]": {"target": "Retinoic acid receptor RXR-alpha (Homo sapiens) (UniProt P19793)", "sequence (P19793 whole entry, looked up, the tested form may be a part)": "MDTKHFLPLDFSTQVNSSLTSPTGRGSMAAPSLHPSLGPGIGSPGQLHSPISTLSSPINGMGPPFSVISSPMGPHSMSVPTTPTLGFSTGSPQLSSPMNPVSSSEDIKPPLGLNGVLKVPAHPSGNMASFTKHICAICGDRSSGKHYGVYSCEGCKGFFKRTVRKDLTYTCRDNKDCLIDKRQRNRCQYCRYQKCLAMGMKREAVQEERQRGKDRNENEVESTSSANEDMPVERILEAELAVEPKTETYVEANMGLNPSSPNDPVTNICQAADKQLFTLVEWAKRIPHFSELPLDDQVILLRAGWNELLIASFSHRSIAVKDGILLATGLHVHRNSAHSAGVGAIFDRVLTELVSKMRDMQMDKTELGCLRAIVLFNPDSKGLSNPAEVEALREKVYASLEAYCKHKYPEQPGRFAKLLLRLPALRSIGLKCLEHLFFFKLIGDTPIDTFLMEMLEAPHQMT", "test": "ATG_RXRa_TRANS: Attagene TRANS-FACTORIAL HepG2 Assay for human Retinoid X Receptor alpha (RXRa) (AID 2283012; active = hit-call score of the fitted dose curve at least 0.9, where 1 is the maximum)", "outline": "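Transient transfection of human HepG2 with multiple GAL4-UAS reporter constructs; 24 h compound exposure; total RNA isolated, reverse-transcribed, PCR-amplified, 6-FAM labelled, HpaI-cut, resolved by capillary electrophoresis. Positive-direction fit versus DMSO.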"}, "[2]": {"target": "human Retinoid X Receptor beta (RXRb), RXRB (gene 6257) (UniProt P28702)", "sequence (P28702 whole entry, looked up, the tested form may be a part)": "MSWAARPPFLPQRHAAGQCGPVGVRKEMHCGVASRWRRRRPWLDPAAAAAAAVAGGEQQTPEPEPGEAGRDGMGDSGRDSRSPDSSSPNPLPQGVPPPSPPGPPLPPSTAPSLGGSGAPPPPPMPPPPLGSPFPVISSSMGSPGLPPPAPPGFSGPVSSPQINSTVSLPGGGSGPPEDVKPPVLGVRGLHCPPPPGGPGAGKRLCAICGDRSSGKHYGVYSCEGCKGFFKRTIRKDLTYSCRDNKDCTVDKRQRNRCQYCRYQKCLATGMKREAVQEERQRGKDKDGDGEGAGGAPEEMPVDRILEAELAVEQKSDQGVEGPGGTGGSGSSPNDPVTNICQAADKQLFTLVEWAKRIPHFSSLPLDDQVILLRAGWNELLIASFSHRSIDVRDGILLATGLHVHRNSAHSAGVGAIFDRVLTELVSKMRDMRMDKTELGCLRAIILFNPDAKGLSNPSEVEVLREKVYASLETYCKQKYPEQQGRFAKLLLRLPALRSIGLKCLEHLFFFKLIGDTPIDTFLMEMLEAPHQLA", "test": "ATG_RXRb_TRANS: Attagene TRANS-FACTORIAL HepG2 Assay for human Retinoid X Receptor beta (RXRb) (AID 2283013; active = hit-call score of the fitted dose curve at least 0.9, where 1 is the maximum)", "outline": "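Transfect HepG2 with GAL4-UAS multi-reporter constructs (chimeric NR-Gal4, TRANS format); dose compound 24 h; isolate RNA, RT-PCR, FAM primer extension, HpaI digest; quantify by capillary electrophoresis; positive direction vs DMSO.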"}, "[3]": {"read-out": "E-selectin (Homo sapiens) (UniProt P16581)", "test": "BSK_3C_Eselectin: BioMAP Diversity Plus: 3C Assay for Eselectin Biomarker Activity (AID 2283015)", "details": "primary human endothelial cells (HUVEC); actives raise or lower the signal", "outline": "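HUVEC, 3C stimulation; compound exposure 24 h; E-selectin by ELISA; gain- or loss-of-signal fitted bidirectionally vs DMSO baseline.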"}, "[4]": {"read-out": "Interleukin-1 alpha (IL1a), IL1A (gene 3552)", "test": "BSK_BE3C_IL1a: BioMAP Diversity Plus: BE3C Assay for Interleukin-1 alpha (IL1a) Biomarker Activity (AID 2283016)", "details": "primary human bronchial epithelial cells; actives raise or lower the signal", "outline": "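BE3C primary human bronchial epithelium; cpd 24 h; IL-1a by ELISA; bidirectional fit vs DMSO; parallel SRB (0.1% SRB, 10% TCA fix, 560 nm) for cytotoxicity.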"}, "[5]": {"read-out": "Monocyte Chemoattractant Protein-1 (MCP1), CCL2 (gene 6347)", "test": "BSK_4H_MCP1: BioMAP Diversity Plus: 4H Assay for Monocyte Chemoattractant Protein-1 (MCP1) Biomarker Activity (AID 2283018)", "details": "primary human endothelial cells (HUVEC); actives raise or lower the signal", "outline": "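ELISA read-out of MCP-1 from human vascular endothelial primary cells taken at 24 hours after compound exposure. Activity was fitted in both directions relative to DMSO, which served as negative control.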"}, "[6]": {"read-out": "Human Leukocyte Antigen - DR isotype (HLADR), HLA-DRA (gene 3122)", "test": "BSK_3C_HLADR: BioMAP Diversity Plus: 3C Assay for Human Leukocyte Antigen - DR isotype (HLADR) Biomarker Activity (AID 2283019)", "details": "primary human endothelial cells (HUVEC); actives raise or lower the signal", "outline": "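HUVEC, 3C stimulation, 24 h post-dose; HLA-DR by ELISA; bidirectional curve fit vs DMSO baseline; gain or loss of signal scored.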"}, "[7]": {"read-out": "Interleukin-8 (IL8), CXCL8 (gene 3576)", "test": "BSK_3C_IL8: BioMAP Diversity Plus: 3C Assay for Interleukin-8 (IL8) Biomarker Activity (AID 2283020)", "details": "primary human endothelial cells (HUVEC); actives raise or lower the signal", "outline": "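ELISA read-out of IL-8 from human umbilical vein endothelium, measured 24 h after chemical dosing. Activity is expressed relative to DMSO negative control, with both increases and decreases fitted.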"}, "[8]": {"target": "human Vitamin D Receptor (VDR), VDR (gene 7421) (UniProt P11473)", "sequence (P11473 whole entry, looked up, the tested form may be a part)": "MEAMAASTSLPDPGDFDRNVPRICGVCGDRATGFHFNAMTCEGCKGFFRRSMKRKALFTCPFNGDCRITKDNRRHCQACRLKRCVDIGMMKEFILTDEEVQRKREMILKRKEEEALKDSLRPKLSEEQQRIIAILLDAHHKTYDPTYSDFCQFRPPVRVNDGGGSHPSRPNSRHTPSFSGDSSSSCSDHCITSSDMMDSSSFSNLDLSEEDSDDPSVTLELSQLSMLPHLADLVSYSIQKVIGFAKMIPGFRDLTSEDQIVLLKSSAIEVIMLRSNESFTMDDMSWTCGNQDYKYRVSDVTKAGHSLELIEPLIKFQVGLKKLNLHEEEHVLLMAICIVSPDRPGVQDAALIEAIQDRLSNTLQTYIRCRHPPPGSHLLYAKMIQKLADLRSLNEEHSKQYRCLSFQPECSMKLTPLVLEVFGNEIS", "test": "ATG_VDR_TRANS: Attagene TRANS-FACTORIAL HepG2 Assay for human Vitamin D Receptor (VDR) (AID 2283022; active = hit-call score of the fitted dose curve at least 0.9, where 1 is the maximum)", "outline": "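RT-PCR/capillary electrophoresis read-out of reporter mRNA induction in transiently transfected HepG2; 24 h dosing; chimeric NR-Gal4 (TRANS format); gain-of-signal fit against DMSO baseline.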"}, "[9]": {"test": "BSK_3C_SRB: Viability Assessment in the BioMAP Diversity Plus: 3C Assay (AID 2283023);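 note: fitted both ways against DMSO so a hit may be signal rise or drop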", "details": "primary human endothelial cells (HUVEC)", "outline": "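HUVEC, 24 h post-dose; 10% TCA fix, 0.1% SRB stain, A560 nm. Bidirectional curve fit vs DMSO negative control.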"}, "[10]": {"read-out": "Matrix Metallopeptidase 1 (MMP1), MMP1 (gene 4312)", "test": "BSK_BE3C_MMP1: BioMAP Diversity Plus: BE3C Assay for Matrix Metallopeptidase 1 (MMP1) Biomarker Activity (AID 2283024)", "details": "primary human bronchial epithelial cells; actives raise or lower the signal", "outline": "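Human bronchial epithelial cells (BE3C system) exposed to compound for 24 h; MMP1 then quantified by ELISA. Activity was fitted in both directions relative to DMSO.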"}, "[11]": {"test": "BSK_3C_Vis: BioMAP Diversity Plus: 3C Assay for Morphology Visualization (AID 2283025);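 note: fitted both ways so gain or loss versus DMSO counts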;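 for AC50: light microscopy image of cell morphology used as background control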", "details": "primary human endothelial cells (HUVEC)", "outline": "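Chemicals were added to primary human umbilical vein endothelium, cells were incubated 24 h, and morphology was then visualized by light microscopy. Gain or loss of signal was fitted bidirectionally relative to DMSO.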"}, "[12]": {"read-out": "Pselectin, SELP (gene 6403)", "test": "BSK_4H_Pselectin: BioMAP Diversity Plus: 4H Assay for Pselectin Biomarker Activity (AID 2283026)", "details": "primary human endothelial cells (HUVEC); actives raise or lower the signal", "outline": "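ELISA read-out of P-selectin on human umbilical vein endothelium after 24 h of dosing. Values derive from bidirectional fitting relative to DMSO. Parallel SRB protein staining flagged overt cytotoxicity.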"}, "[13]": {"test": "BSK_4H_SRB: Viability Assessment in the BioMAP Diversity Plus: 4H Assay (AID 2283027)", "details": "primary human endothelial cells (HUVEC)", "outline": "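Human umbilical vein endothelial cells were dosed with chemical and, after 24 h, fixed with 10% TCA, stained with 0.1% sulforhodamine B, and read at 560 nm to give total protein as a cytotoxicity measure. Bidirectional fitting relative to DMSO control.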"}, "[14]": {"test": "BSK_BE3C_SRB: Viability Assessment in the BioMAP Diversity Plus: BE3C Assay (AID 2283028)", "details": "primary human bronchial epithelial cells", "outline": "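Primary human bronchial epithelium; chemical dosing, 24 h; 10% TCA fix, 0.1% SRB stain, A560; bidirectional fit vs DMSO baseline.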"}, "[15]": {"read-out": "Thrombomodulin, THBD (gene 7056)", "test": "BSK_3C_Thrombomodulin: BioMAP Diversity Plus: 3C Assay for Thrombomodulin Biomarker Activity (AID 2283029)", "details": "primary human endothelial cells (HUVEC); actives raise or lower the signal", "outline": "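Read-out is ELISA of thrombomodulin on human umbilical vein endothelium 24 h after chemical dosing. Gain or loss of signal is scored relative to DMSO. Overt cytotoxicity is checked in parallel cultures by sulforhodamine B staining.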"}, "[16]": {"read-out": "Urokinase-type plasminogen activator receptor (uPAR), PLAUR (gene 5329)", "test": "BSK_4H_uPAR: BioMAP Diversity Plus: 4H Assay for Urokinase-type plasminogen activator receptor (uPAR) Biomarker Activity (AID 2283030)", "details": "primary human endothelial cells (HUVEC); actives raise or lower the signal", "outline": "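HUVEC, 24 h post-dose; uPAR by ELISA; bidirectional fit vs DMSO baseline.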"}, "[17]": {"read-out": "Monocyte Chemoattractant Protein-1 (MCP1), CCL2 (gene 6347)", "test": "BSK_3C_MCP1: BioMAP Diversity Plus: 3C Assay for Monocyte Chemoattractant Protein-1 (MCP1) Biomarker Activity (AID 2283017)", "details": "primary human endothelial cells (HUVEC); actives raise or lower the signal", "outline": "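HUVEC, 3C system; 24 h chemical exposure; MCP-1 by ELISA; bidirectional curve fit vs DMSO baseline.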"}, "[18]": {"read-out": "Monokine induced gamma interferon (MIG), CXCL9 (gene 4283)", "test": "BSK_3C_MIG: BioMAP Diversity Plus: 3C Assay for Monokine induced gamma interferon (MIG) Biomarker Activity (AID 2283021)", "details": "primary human endothelial cells (HUVEC); actives raise or lower the signal", "outline": "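Read-out is ELISA detection of MIG on human umbilical vein endothelial cells, taken 24 h after dosing. Gain or loss of signal was scored relative to DMSO controls using bidirectional curve fitting.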"}, "[19]": {"target": "human Thyroid Receptor alpha (THRa1), THRA (gene 7067) (UniProt P10827)", "sequence (P10827 whole entry, looked up, the tested form may be a part)": "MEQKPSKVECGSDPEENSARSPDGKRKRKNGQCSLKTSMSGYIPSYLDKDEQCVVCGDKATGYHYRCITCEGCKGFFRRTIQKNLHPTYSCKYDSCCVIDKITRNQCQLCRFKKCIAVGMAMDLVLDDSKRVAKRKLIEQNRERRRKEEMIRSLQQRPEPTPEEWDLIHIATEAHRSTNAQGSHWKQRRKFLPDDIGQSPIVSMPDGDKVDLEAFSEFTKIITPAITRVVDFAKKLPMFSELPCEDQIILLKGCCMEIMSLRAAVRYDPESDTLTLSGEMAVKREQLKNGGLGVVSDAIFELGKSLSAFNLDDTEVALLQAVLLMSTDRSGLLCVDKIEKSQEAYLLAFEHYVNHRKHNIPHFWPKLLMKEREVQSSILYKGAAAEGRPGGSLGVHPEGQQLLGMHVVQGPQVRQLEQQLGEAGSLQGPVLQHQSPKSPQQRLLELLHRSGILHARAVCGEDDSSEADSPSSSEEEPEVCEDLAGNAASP", "test": "ATG_THRa1_TRANS: Attagene TRANS-FACTORIAL HepG2 Assay for human Thyroid Receptor alpha (THRa1) (AID 2283014; active = hit-call score of the fitted dose curve at least 0.9, where 1 is the maximum)", "outline": "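Transient HepG2 transfection, NR-Gal4 chimera driving GAL4-UAS reporters; 24 h compound exposure; total RNA, oligo(dT) RT, PCR, fluorescent primer extension, capillary electrophoresis. Upward direction vs DMSO control.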"}}, "note": "Records with an inconclusive call do not appear. The source made the active and inactive calls. Rule for the calls, unless noted: active = hit-call score of the fitted dose curve at least 0.9, where 1 is the maximum; inactive = score below 0.9."}
{"smiles": "CCCOc1ccc(S(=O)(=O)N2CCN(CC)CC2)cc1-c1nc2c(CC)n(Cc3ccccn3)nc2c(=O)[nH]1", "values": [{"measurement": "outcome", "setting": "[1]", "value": "inactive"}, {"measurement": "outcome", "setting": "[2]", "value": "inactive"}, {"measurement": "outcome", "setting": "[3]", "value": "inactive"}, {"measurement": "outcome", "setting": "[4]", "value": "inactive"}, {"measurement": "outcome", "setting": "[5]", "value": "inactive"}, {"measurement": "outcome", "setting": "[6]", "value": "inactive"}, {"measurement": "outcome", "setting": "[7]", "value": "inactive"}, {"measurement": "outcome", "setting": "[8]", "value": "inactive"}, {"measurement": "outcome", "setting": "[9]", "value": "inactive"}, {"measurement": "outcome", "setting": "[10]", "value": "inactive"}, {"measurement": "outcome", "setting": "[11]", "value": "inactive"}, {"measurement": "outcome", "setting": "[12]", "value": "inactive"}, {"measurement": "outcome", "setting": "[13]", "value": "inactive"}, {"measurement": "outcome", "setting": "[14]", "value": "inactive"}, {"measurement": "outcome", "setting": "[15]", "value": "inactive"}, {"measurement": "outcome", "setting": "[16]", "value": "inactive"}]}
{"smiles": "Nc1ccn([C@@H]2O[C@H](CO)[C@@H](O)[C@@H]2O)c(=O)n1", "values": [{"measurement": "outcome", "setting": "[2]", "value": "inactive"}, {"measurement": "outcome", "setting": "[3]", "value": "inactive"}, {"measurement": "outcome", "setting": "[4]", "value": "inactive"}, {"measurement": "outcome", "setting": "[17]", "value": "inactive"}, {"measurement": "outcome", "setting": "[5]", "value": "inactive"}, {"measurement": "outcome", "setting": "[6]", "value": "inactive"}, {"measurement": "outcome", "setting": "[7]", "value": "inactive"}, {"measurement": "outcome", "setting": "[8]", "value": "inactive"}, {"measurement": "AC50", "setting": "[9]", "value": "7.44 µM (active)"}, {"measurement": "outcome", "setting": "[10]", "value": "inactive"}, {"measurement": "AC50", "setting": "[11]", "value": "39 µM (active)"}, {"measurement": "outcome", "setting": "[12]", "value": "inactive"}, {"measurement": "outcome", "setting": "[13]", "value": "inactive"}, {"measurement": "outcome", "setting": "[14]", "value": "inactive"}, {"measurement": "outcome", "setting": "[15]", "value": "inactive"}, {"measurement": "AC50", "setting": "[16]", "value": "4.93 µM (active)"}]}
{"smiles": "Cc1ccc(S(=O)(=O)NC(=O)NN2CCCCCC2)cc1", "values": [{"measurement": "outcome", "setting": "[1]", "value": "inactive"}, {"measurement": "outcome", "setting": "[2]", "value": "inactive"}, {"measurement": "outcome", "setting": "[3]", "value": "inactive"}, {"measurement": "outcome", "setting": "[4]", "value": "inactive"}, {"measurement": "outcome", "setting": "[5]", "value": "inactive"}, {"measurement": "outcome", "setting": "[6]", "value": "inactive"}, {"measurement": "outcome", "setting": "[7]", "value": "inactive"}, {"measurement": "outcome", "setting": "[18]", "value": "inactive"}, {"measurement": "outcome", "setting": "[8]", "value": "inactive"}, {"measurement": "outcome", "setting": "[9]", "value": "inactive"}, {"measurement": "outcome", "setting": "[11]", "value": "inactive"}, {"measurement": "outcome", "setting": "[12]", "value": "inactive"}, {"measurement": "outcome", "setting": "[13]", "value": "inactive"}, {"measurement": "outcome", "setting": "[14]", "value": "inactive"}, {"measurement": "outcome", "setting": "[15]", "value": "inactive"}, {"measurement": "outcome", "setting": "[16]", "value": "inactive"}]}
{"smiles": "CNC(C)=O", "values": [{"measurement": "outcome", "setting": "[2]", "value": "inactive"}, {"measurement": "outcome", "setting": "[19]", "value": "inactive"}, {"measurement": "outcome", "setting": "[3]", "value": "inactive"}, {"measurement": "outcome", "setting": "[4]", "value": "inactive"}, {"measurement": "outcome", "setting": "[5]", "value": "inactive"}, {"measurement": "outcome", "setting": "[6]", "value": "inactive"}, {"measurement": "outcome", "setting": "[7]", "value": "inactive"}, {"measurement": "outcome", "setting": "[18]", "value": "inactive"}, {"measurement": "outcome", "setting": "[9]", "value": "inactive"}, {"measurement": "outcome", "setting": "[11]", "value": "inactive"}, {"measurement": "outcome", "setting": "[12]", "value": "inactive"}, {"measurement": "outcome", "setting": "[13]", "value": "inactive"}, {"measurement": "outcome", "setting": "[14]", "value": "inactive"}, {"measurement": "outcome", "setting": "[15]", "value": "inactive"}, {"measurement": "outcome", "setting": "[16]", "value": "inactive"}]}
